Reference: PubChem BioAssay (NCI)
The panel holds about 83,000 compounds, 20% with a hit somewhere; the sample as a whole holds those more often.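 Single-concentration screen, 48 h exposure, 96-well plates. Endpoint: percent growth. Below 10 = active.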 A number with no mark means an inactive call. The source made the active and inactive calls.

The compounds below were run on EKVX NSCLC (assay: NCI-60 one-dose screen, 48 h (100 = growth as untreated, 0 = no growth, -100 = all killed)). Conditions: 10 µM unless noted.
Method: Growth inhibition of the EKVX human Non-Small Cell Lung tumor cell line is measured as a screen for anti-cancer activity. Cells are grown in 96 well plates and exposed to the test compound for 48 hours. Compounds are tested at a single concentration, which is 10^-5 M for most compounds. The reported endpoint is percent growth (GI% or GIPRCNT), where numbers from 0 - 100% represent growth inhibition, and numbers from -100% - 0 represent cell death. For example, a value of 40 represents 60% growth inhibition. A value of 0 means no net growth occurred over the course of the experiment. A value of -40 indicates 40% of cells at the beginning of the experiment died by the end of the experiment. A value of -100 means all cells are dead at the end of the experiment.
NCI-60 Human Tumor Cell Lines Screen was performed using the standard one-dose NCI protocol, which is described in more detail at https://dtp.cancer.gov/discovery_development/nci-60/default.htm.
Compounds with GIPRCNT values below 10 were considered active. Activity score was based on GIPRCNT using the following formula: […]
Score is 0 for GIPRCNT values of 100 or above, 50 for GIPRCNT values of 0, and 100 for GIPRCNT values of -100.
In the case of C=C(C)C(=O)Nc1ccc(NC(C)C)cc1, the growth is reported as 115%.
COc1ccc(-c2cc(=O)c3c(OC)c4ccoc4cc3o2)cc1 gave a growth of 86.3%.
In the case of COc1cccc(-c2nn(C(C)(C)C)cc2-c2ccnc(NCCCNS(=O)(=O)c3ccc(C)cc3)c2)c1, the growth is reported as 100%.
Cc1cc(N[C@@H]2CCC[C@H](Nc3ccnc4cc(Cl)ccc34)C2)nc(N2CCCCCC2)n1 was tested, and the growth was 7.62% (active).
With COCCNc1ccc2c3c(cccc13)C(=O)N(CCN(C)C)C2=O the growth was 22.5%.
Compound NC(=NCCCOc1ccc(Cl)cc1)Nc1ccc(C(F)(F)F)cc1 has a growth of 50.5%.
With COc1ccc2[nH]cc(-c3noc(C(=O)c4cn(C)c5ccc(F)cc45)n3)c2c1 the growth was 76.9%.
With CN(C)c1ccc(N=Nc2ccc(Br)cn2)c(O)c1 the growth was 14.3%.
COc1cccc2c1C(=O)c1c(O)c3c(c(O)c1C2=O)C[C@](O)(C(=O)CO)C[C@H]3O[C@@H]1C[C@@H](NC(=O)CCCCCN(C)C2(c3ccc(F)cc3)CC3CCC2C3)[C@H](O)[C@@H](C)O1 (stereo not given in full) was tested, and the growth was 33.9%.
Compound Cn1cc(-c2nonc2-c2c[nH]c3ccccc23)c2cccnc21 has a growth of 49.7%.
COc1cc2nc(N3CCCC3)nc(NCC3CCCCC3)c2cc1OC was tested, and the growth was 40.2%.
OCCN1CCN(c2nc(Nc3ccc(-c4nc5ccccc5[nH]4)cc3)c3cn[nH]c3n2)CC1 was tested, and the growth was -80.4% (active).
Compound N#Cc1c(-c2ccc(Cl)cc2)nc(N/N=C/c2cccc(Br)c2)nc1N1CCOCC1 has a growth of 68.7%.
O=c1nc2oc3ccc4ccccc4c3cc-2s1 was tested, and the growth was 46.1%.
O=C1c2cc3c(cc2-c2c1c1cc(F)c(F)cc1c(=O)n2CCCn1ccnc1)OCO3 gave a growth of 30.9%.
With Cc1nc(Nc2ccc(F)c(Cl)c2)sc1C(=O)O the growth was 8.63% (active).
In the case of COc1cc(/C=C/C(=O)c2cccnc2Nc2ccc(F)cc2)cc(OC)c1OC, the growth is reported as 69.5%.
COc1ccc2cc(-c3nn(-c4ccc(C(=O)O)cc4)cc3CO)ccc2c1 gave a growth of 90.7%.
Work on C=CC(=O)Nc1cccc(-c2nc(SC)nc(NCCc3ccc(OC)c(OC)c3)c2C#N)c1 yielded a growth of 43.8%.
CON1C(=O)CC[C@]2(C)[C@H]3CC[C@@H]4C([C@@]5(C)CCC(=O)O5)CC[C@@]4(C)[C@]3(C)CC[C@H]2C1(C)C (stereo not given in full) was tested, and the growth was 93.3%.
For c1ccc(CCNc2ncnc3[nH]ncc23)cc1, the growth was 58.3%.
For O=C1c2cc3c(cc2-c2c1c1ccc(F)cc1c(=O)n2C[C@H](O)[C@@H](O)[C@H](O)CO)OCO3, the growth was 13%.
O=C1c2ccccc2OC=C(c2ccccc2)N1CCCCNc1ccc(S(=O)(=O)Nc2ncccn2)cc1 showed a growth of 90%.
With CN1CCN=C1c1ccc(NC(=O)c2ccc(C(=O)Nc3ccc(C4=NCCN4C)cc3)cc2)cc1 the growth was 89.1%.
COc1ccc(C(=S)N2CCN(c3cccc(Cl)c3)CC2)cc1 showed a growth of 93.2%.
With CSc1ccc(-c2ccccc(=O)c2O)cc1 the growth was 11.5%.
CC(=O)c1cc2c(N)c(C(=O)Nc3ccccc3)sc2nc1C was tested, and the growth was 70.1%.
In the case of Cc1[nH]c(-c2cc(N)ccc2Cl)c2c1C(=O)CCCC2, the growth is reported as 36.5%.
Work on COc1ccc(Nc2nc(SC)nc(-c3cccc([N+](=O)[O-])c3)c2C#N)cc1 yielded a growth of 70.5%.
CC[C@H]1OC(=O)[C@H](C)[C@@H](O[C@H]2C[C@@](C)(OC)[C@@H](O)[C@H](C)O2)[C@H](C)[C@@H](O[C@@H]2O[C@H](C)C[C@H](N(C)C)[C@H]2O)[C@](C)(O)C[C@H](C)CN(C)[C@H](C)[C@@H](O)[C@]1(C)O showed a growth of 86.5%.
Cn1c(=O)[nH]c(=O)c2nc(CCC(=O)NCCC(=O)O)c(=O)[nH]c21 was tested, and the growth was 106%.
C=C(C)[C@@H]1CC[C@]2(C(=O)OC)CC[C@]3(C)[C@H](CC[C@@H]4[C@@]5(C)C/C(=C/c6ccc(OC)cc6)C(=O)C(C)(C)[C@@H]5CC[C@]43C)[C@@H]12 showed a growth of 84.7%.
COc1ccc(CN2c3ccccc3Oc3ccccc32)cc1F gave a growth of 60.7%.
In the case of COc1ccc(Nc2c3c4c(cccc4[nH]c2=O)C(=O)c2ccccc2-3)cc1, the growth is reported as 42.3%.
CCN1CCN(c2nc(NCCNc3ccnc4cc(Cl)ccc34)c3ccccc3n2)CC1 showed a growth of 53.3%.
O=C1c2ccccc2C(=O)c2c(N=Nc3[nH]c(=S)[nH]c3O)cccc21 gave a growth of 41.6%.
In the case of COc1ccc(CCNc2nc(SC)nc(-c3cccc([N+](=O)[O-])c3)c2C#N)cc1OC, the growth is reported as 80.5%.
For CCN(CC)c1ccc(-c2cc(-c3cc(OC)c(OC)c(OC)c3)nc(N3CCOCC3)c2C#N)cc1, the growth was 36.3%.
Work on NC(=NCCCC1(c2ccccc2)CCCC1)Nc1ccc(Cl)cc1 yielded a growth of 78.4%.
CSc1nc(NCCO)c(C#N)c(-c2cccc([N+](=O)[O-])c2)n1 showed a growth of 88.9%.
